# Reference: PubChem BioAssay AID1347414 (National Center for Advancing Translational Sciences (NCATS), 2020)
# Results filed as inconclusive are left out. Active and inactive are the calls of the source. Calls follow the shape of the dose curve; as a rule, active = well fitted inhibition curve with a large enough effect; inconclusive = small, poorly fitted or top-dose-only effect; inactive = no such curve, though single readings can be large or run the other way. Numbered stars: 1 amine (or outer) side, 2 acyl side, 3 side chain; on linkers, the order of the positions; unused ones are H or OH. Bridge positions count the residues as written; N and C are the ends. Square brackets hold non-standard residues; d marks the D form. Peptide text beside a SMILES is read from it. I, II: the chains in the order shown. Actinocin(9to1) = Cc1c2oc3c(C)ccc(C(=O)[*:1])c3nc-2c(C(=O)[*:2])c(N)c1=O; NMeV = CN[C@H](C(=O)O)C(C)C; Sar = CNCC(=O)O
# Test: qHTS to identify inhibitors of the type 1 interferon - major histocompatibility complex class I in skeletal muscle: Secondary screen by immunofluorescence; also: nearly all actives have a fitted effect of over 70% in size
# Conditions: C25cl48 myoblasts, IFN-b induced HLA-ABC immunofluorescence, 24 h; series mostly up to 49.8 µM
# In short: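 Immortalized human myoblasts C25cl48 were stimulated with 4.0 ng/ml IFN-beta and exposed to an 11-point 1:3 compound titration, top 50 uM, for 24 h at 37 C. They were then fixed and immunostained for HLA-ABC, and quantified by laser scanning cytometry.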
# Potency is read from the fitted curve at half-maximal effect.
row,Structure (SMILES),Potency
1,COc1nnc2ccc(N3CCC(c4ccc(OCCN5CCN(C)C(=O)[C@H]5C)cc4)CC3)nn12,14.5 nM (active)
2,COc1cc(F)ccc1-c1ncnc(Nc2cccc(CS(C)(=N)=O)c2)n1 (stereo unspecified),814 nM (active)
3,Cc1oncc1C(=O)Nc1ccc(C(F)(F)F)cc1,inactive
4,C[C@@]12O[C@@H](C[C@]1(O)CO)n1c3ccccc3c3c4c(c5c6ccccc6n2c5c31)CNC4=O,647 nM (active)
5,CNC(=O)c1nn(C)c2c1C(C)(C)Cc1cnc(Nc3ccc(N4CCN(C)CC4)cc3)nc1-2,5760 nM (active)
6,O=C(Nc1nc2cccc(-c3ccc(CN4CCS(=O)(=O)CC4)cc3)n2n1)C1CC1,1820 nM (active)
7,CC1=C(CO)C(=O)O[C@@H]([C@@H](C)[C@H]2CC[C@H]3[C@@H]4C[C@H]5O[C@]56[C@@H](O)C=CC(=O)[C@]6(C)[C@H]4CC[C@]23C)C1,726 nM (active)
8,CCC[C@H](NC(=O)/C(C#N)=C/c1cccc(Br)n1)c1ccccc1,6470 nM (active)
9,CC(C)(C)c1cnc(CSc2cnc(NC(=O)C3CCNCC3)s2)o1,289 nM (active)
10,Cc1sc2c(c1C)C(c1ccc(Cl)cc1)=N[C@@H](CC(=O)Nc1ccc(OCCOCCOCCOCCNc3cccc4c3C(=O)N(C3CCC(=O)NC3=O)C4=O)cc1)c1nnc(C)n1-2 (stereo partly specified),91.4 nM (active)
11,O=C1CN2Cc3c(ccc(Cl)c3Cl)N=C2N1,inactive
12,Cc1ncsc1-c1ccc([C@H](C)NC(=O)[C@@H]2C[C@@H](O)CN2C(=O)[C@@H](NC(=O)COCCCOCCNC(=O)C[C@@H]2N=C(c3ccc(Cl)cc3)c3c(sc(C)c3C)-n3c(C)nnc32)C(C)(C)C)cc1,145 nM (active)
13,Cc1c[nH]c2nc(Nc3ccc(N4CCN(C)CC4)c(F)c3)nc(-c3cccc(CC#N)c3)c12,1620 nM (active)
14,CN(C)Cc1c(C(=O)NCCOc2ccc(C(=O)NO)cc2)oc2ccccc12,162 nM (active)
15,CC(=O)[C@]1(O)Cc2c(O)c3c(c(O)c2[C@@H](O[C@H]2C[C@H](N)[C@H](O)[C@H](C)O2)C1)C(=O)c1ccccc1C3=O,230 nM (active)
16,COc1ncc(Nc2ncc(C(C)N3CCN(S(C)(=O)=O)CC3)cc2-c2nc(C)nc(N)n2)cc1F (stereo unspecified),inactive
17,CCS(=O)(=O)N1CCN(c2ccc(Nc3ncc(C(N)=O)c(NC4CC4)n3)cc2)CC1,1290 nM (active)
18,CN1CCC(c2c(O)cc(O)c3c(=O)cc(-c4ccccc4Cl)oc23)C1CO (stereo unspecified),408 nM (active)

row,Structure (SMILES),Potency
1,COCCN1CCN(Cc2ccc(-c3n[nH]c4c3C(=O)c3c(NC(=O)NN5CCOCC5)cccc3-4)cc2)CC1,51.4 nM (active)
2,COc1cc(Nc2ncc(F)c(Nc3ccc4c(n3)NC(=O)C(C)(C)O4)n2)cc(OC)c1OC,inactive
3,C=C1C(=O)O[C@@H]2[C@H]3O[C@]3(C)CCC=C(C)CC[C@@H]12,2890 nM (active)
4,CCCCC(=O)O[C@]1(C(=O)CO)[C@@H](C)C[C@H]2[C@@H]3CCC4=CC(=O)C=C[C@]4(C)[C@@]3(F)[C@@H](O)C[C@@]21C,inactive
5,CC(=O)NCC(=O)N1[C@@H]2CC[C@H]1c1ccc(Nc3ncc(C(F)(F)F)c(NC4CCC4)n3)cc12,14500 nM (active)
6,CCc1c(O)cc(O)c(C(=O)c2ccc(OCCN3CCOCC3)c(OC)c2)c1CC(=O)N(CCOC)CCOC,814 nM (active)
7,Cc1ccc2nc(NCCN)c3ncc(C)n3c2c1,4080 nM (active)
8,CC[C@]1(O)C[C@H]2CN(CCc3c([nH]c4ccccc34)[C@@](C(=O)OC)(c3cc4c(cc3OC)N(C=O)[C@H]3[C@@](O)(C(=O)OC)[C@H](OC(C)=O)[C@]5(CC)C=CCN6CC[C@]43[C@@H]65)C2)C1,inactive
9,CN1CCN(C(=O)c2ccc3cc(CCNc4ncnc5ccc(C#N)cc45)ccc3c2)CC1,inactive
10,CC1(C)CC(=O)c2c(C(F)(F)F)nn(-c3ccc(C(N)=O)c(NC4CCC(O)CC4)c3)c2C1 (stereo unspecified),32.4 nM (active)
11,CNC(=O)c1ccc(Nc2ncc(C(F)(F)F)c(NCc3nccnc3N(C)S(C)(=O)=O)n2)cc1,6470 nM (active)
12,Cn1cc(CNCC2CCN(c3ncc(C(=O)NO)cn3)CC2)c2ccccc21,9.1 nM (active)
13,Cc1cc2c(cc1CC(=O)c1sccc1S(=O)(=O)Nc1onc(C)c1Cl)OCO2,inactive
14,OCCCNc1cc(-c2ccnc(Nc3cccc(Cl)c3)n2)ccn1,81.4 nM (active)
15,"Cc1c2oc3c(C)ccc(C(=O)N[C@@H]4C(=O)N[C@H](C(C)C)C(=O)N5CCC[C@H]5C(=O)N(C)CC(=O)N(C)[C@@H](C(C)C)C(=O)O[C@@H]4C)c3nc-2c(C(=O)N[C@@H]2C(=O)N[C@H](C(C)C)C(=O)N3CCC[C@H]3C(=O)N(C)CC(=O)N(C)[C@@H](C(C)C)C(=O)O[C@@H]2C)c(N)c1=O (I: T[dV]P[Sar][NMeV] / II: T[dV]P[Sar][NMeV]; ester I:1-I:C, II:1-II:C; linker I:N-II:N via Actinocin(9to1))",57.6 nM (active)
16,COC(=O)C[C@](O)(CCCC(C)(C)O)C(=O)O[C@@H]1C(OC)=C[C@]23CCCN2CCc2cc4c(cc2[C@H]13)OCO4,28.9 nM (active)
17,Cn1cc(-c2ccc(-c3cncc(Cl)c3N3CCC4(CCNC4=O)CC3)cc2)cn1,inactive
18,O=C(/C=C/c1cccc(S(=O)(=O)Nc2ccccc2)c1)NO,514 nM (active)
